One experiment has as its target T1, Serine/threonine-protein kinase NLK (Homo sapiens) (UniProt Q9UBE8).
T1 sequence (whole entry): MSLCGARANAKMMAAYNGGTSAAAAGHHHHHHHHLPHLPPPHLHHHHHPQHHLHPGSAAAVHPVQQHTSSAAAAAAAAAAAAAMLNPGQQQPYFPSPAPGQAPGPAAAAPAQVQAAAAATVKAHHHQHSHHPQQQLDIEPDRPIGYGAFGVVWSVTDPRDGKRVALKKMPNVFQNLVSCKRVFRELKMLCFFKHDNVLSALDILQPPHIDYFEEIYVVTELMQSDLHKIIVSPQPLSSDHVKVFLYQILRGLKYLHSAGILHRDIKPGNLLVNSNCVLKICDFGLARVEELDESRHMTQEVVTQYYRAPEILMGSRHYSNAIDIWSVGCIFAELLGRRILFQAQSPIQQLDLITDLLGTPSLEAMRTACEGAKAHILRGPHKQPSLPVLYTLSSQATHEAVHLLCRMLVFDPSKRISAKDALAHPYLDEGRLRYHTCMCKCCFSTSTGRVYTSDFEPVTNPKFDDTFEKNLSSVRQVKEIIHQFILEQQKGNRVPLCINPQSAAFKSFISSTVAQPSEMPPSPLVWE
The note with it: at 1 µM.
For the compound `COc1ccc(Cl)cc1NC(=O)Nc1cc(C)nc2ccccc12`, the residual activity is 99%.
`O=c1cc(N2CCOCC2)oc2c1ccc1ccccc12`: the residual activity was determined as 108%.
The same measure, in the same setting: next, `Nc1ncnc2[nH]nc(Nc3ccc(F)cc3)c12`: 93%; `O=C(c1cc2cc(O)ccc2[nH]1)c1cc2cc(O)ccc2[nH]1`: 61%.

The target in another experiment is T1, Serine/threonine-protein kinase NLK (Homo sapiens). Conditions: at 10 µM.
Take `O=C1NC(=O)C(c2cn(CCCO)c3ncccc23)=C1c1cnccn1`: the residual activity worked out at 93%.
On to `O=C(NC(NC(=S)Nc1ccc(F)c([N+](=O)[O-])c1)C(Cl)(Cl)Cl)C(c1ccccc1)c1ccccc1` (centres undefined), for which the residual activity was 101%.
The same measure, in the same setting: next, `CC(C)(C)n1nc(Cc2cccc3ccccc23)c2c(N)ncnc21`: 15%.
`Nc1ncnc2c1c(-c1ccc(Oc3ccccc3)cc1)cn2C1CCCC1`: the residual activity worked out at 41%.
As to `O=C(c1ccccc1)c1ccc(N2CCOCC2)cc1O`, the residual activity came out at 63%.
On to `COc1cc2nccc(Oc3ccc(NC(=O)Nc4cc(C)on4)c(Cl)c3)c2cc1OC`, for which the residual activity worked out at 42%.
On the same count and under the same terms, next, `CC(C)c1nn(-c2c(Cl)cccc2Cl)c2nc(Cc3ccc(OCCO)cc3)[nH]c(=O)c12`: 46%; `Cn1sc(=O)n(Cc2ccccc2)c1=O`: 92%.
Regarding `Nc1ncnc2c1cnn2-c1ccccc1`, the residual activity was 80%.
`O=C1NC(=O)C(c2c[nH]c3ccccc23)=C1c1c[nH]c2ccccc12`: the residual activity was 71%.
Still for that read-out and setting: next, `Cn1c2ccccc2c2c3c(c4c5ccccc5n(CCC#N)c4c21)CNC3=O`: 41%; `O=C1NC(=O)c2c1c1c3ccccc3[nH]c1n1cncc21`: 72%; `COc1cc2c(cc1OC)-c1n[nH]c(Nc3cccc(F)c3)c1C2`: 17%.
On to `Nc1n[nH]c2nc3ccccc3nc12`, for which the residual activity worked out at 91%.
For `O=c1cc(N2CCNCC2)oc2c(-c3ccccc3)cccc12`, the residual activity came out at 77%.
For `CCCC(=O)Oc1ccc2[nH]c(C(=O)c3cc4ccccc4[nH]3)cc2c1`, the residual activity was found to be 108%.
Still for that read-out and setting: next, `O=C1Nc2ccccc2/C1=C\c1c(Cl)[nH]c2ccccc12`: 73%; `O=C1Nc2ccc(Cl)cc2/C1=C/c1cc(Cl)c(O)c(Cl)c1`: 15%; `COc1cc2nccc(Oc3ccc(NC(=S)NC(=O)c4ccccc4C)cc3)c2cc1OC`: 60%.
As to `O=C1Cc2c([nH]c3ccc(Br)cc23)-c2ccccc2N1`, the residual activity was found to be 54%.
Take `NC(=O)Nc1sc(-c2ccc(F)cc2)cc1C(N)=O`: the residual activity was 61%.
Still for that read-out and setting: to `COc1ccc(Cl)cc1NC(=O)Nc1cc(C)nc2ccccc12` belongs 82%; to `O=c1cc(N2CCOCC2)oc2c1ccc1ccccc12`, 80%; to `Nc1ncnc2[nH]nc(Nc3ccc(F)cc3)c12`, 55%.
Still for that read-out and setting: to `O=C(c1cc2cc(O)ccc2[nH]1)c1cc2cc(O)ccc2[nH]1` belongs 19%.
